Pf Dd2 growth: inhibitors of Plasmodium falciparum Dd2 growth; P. falciparum Dd2 growth, SYBR Green, 72 h; Potency, µM (top dose mostly 28.9 µM), for the others: at the top dose activity, negative = inhibition, most hits filed as inhibitors; actives 4.3% (n = 120,000); active = well fitted inhibition curve with a large enough effect;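 note: plate controls were DMSO vehicle for no effect and reference drug for full effect; nearly all actives have a fitted effect of over 65% in size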
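Readout: SYBR Green fluorescence, 485 nm excitation, 535 nm emission, after ~16 h lysis at 37C. Before that, Dd2-infected red cells (2.5% hematocrit) grew 72 h with compound, 29 uM top final concentration.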
An asterisk follows results filed as active; [ ] = remark or other dose. The sample as a whole holds a higher share of hits than the screen did. Potency is the fitted concentration of half-maximal effect.

How did CC(=O)Nc1cccc(-c2cc(C(=O)NCc3c(C)cc(C)[nH]c3=O)c3c(c2)N(C(C)C)CCO3)c1 do in these assays?
Pf Dd2 growth: 1.8µM*

How did Cc1ccccc1C1CCCN(C(=O)CCC2(Cc3ccc(F)cc3)CCC(=O)N2)C1 (stereo not given) do in these assays?
Pf Dd2 growth: -3%

What do the screens show for `CC(C)NC(=O)N1Cc2ccccc2OC2(CCN(C(=O)c3cccc4[nH]ccc34)CC2)C1`?
Pf Dd2 growth: 11µM*

What do the screens show for `O=C(CN1Cc2nc(OCc3ccc(F)cc3)ccc2OCC1=O)N1CCCC1`?
Pf Dd2 growth: inactive

Results for Cc1ccc(N2C(=S)N[C@H]3[C@@H](O)[C@H](O)C[C@@H](C(=O)N4CCCCC4)[C@H]32)cc1 ?
Pf Dd2 growth: inactive

Results for CCOC(=O)c1c(C)oc2ncnc(Nc3ccc(CC)cc3)c12 ?
Pf Dd2 growth: inactive

How did CC1=C[C@@H](CNC(=O)CN(C)C)[C@H](C(C)C)C[C@H]1Cc1nc2ccccc2[nH]1 do in these assays?
Pf Dd2 growth: inactive

What do the screens show for `CCN(CC)c1ccc(CN(C(=O)Cc2coc3ccc(C)cc23)C2CCS(=O)(=O)C2)cc1` (stereo not given)?
Pf Dd2 growth: 13µM*

What do the screens show for `COC1CCOC2(CCN(C(=O)COc3ccccc3)CC2)C1` (stereo not given)?
Pf Dd2 growth: 67%

What do the screens show for `CC(=O)N1CCc2c(sc3c2c(=O)n(-c2ccccc2)c(=O)n3Cc2cccc(C(F)(F)F)c2)C1`?
Pf Dd2 growth: 10µM*

What do the screens show for `Cc1cc(N2CCC(N3CCCC(C(=O)NCCc4ccccc4)C3)CC2)ncn1` (stereo not given)?
Pf Dd2 growth: inactive

Results for CN(CC1CCCCC1)C1CCc2ccccc21 (stereo not given) ?
Pf Dd2 growth: -21%[44.1 µM]

What do the screens show for `CC(C)c1nc2c(c(-c3ccc(O)cc3)n1)CCN(C(=O)c1ccc(F)cc1)CC2`?
Pf Dd2 growth: -6%

What do the screens show for `CCN(CCN(C)C)C(=O)c1cn(CC2COc3ccccc3O2)nn1` (stereo not given)?
Pf Dd2 growth: -17%

What do the screens show for `O=C1NC2(CCN(C(=O)c3ccc(C(F)(F)F)cc3)CC2)COc2ccccc21`?
Pf Dd2 growth: 1.1µM*

How did COc1ccc(NC(=O)/C=C\C(=O)N(c2ccc(C(C)C)cc2)C(C(=O)NCc2ccco2)c2ccc(C)cc2)cc1 (stereo not given) do in these assays?
Pf Dd2 growth: 10µM*

How did COCCn1c(=O)c2c(n1Cc1ccccc1)CN(Cc1cccnc1OC)CC2 do in these assays?
Pf Dd2 growth: -16%[44.1 µM]

Results for Cn1c(=O)oc2cc(NC(=O)CCc3cc4n(n3)CCCNC4)ccc21 ?
Pf Dd2 growth: -15%

What do the screens show for `O=C(CN1CCN(C2CCCC2)CC(O)C1)NCCc1ccccc1` (stereo not given)?
Pf Dd2 growth: -20%

What do the screens show for `COc1ccccc1NC(=O)Cn1c(C)cc2nc3n(c(=O)c21)CCCCC3`?
Pf Dd2 growth: -15%

How did O=C(c1ccc(Cl)s1)N1CCC(n2cc(-c3nc(-c4ccccc4)no3)nn2)C1 (stereo not given) do in these assays?
Pf Dd2 growth: inactive

How did Cn1cc(-c2ccccc2F)c2nc(COc3ccccc3)cn2c1=O do in these assays?
Pf Dd2 growth: inactive

Results for CCN(CC)Cc1nc(C2(O)CCN(Cc3ccccc3)CC2)cs1 ?
Pf Dd2 growth: -16%[44.1 µM]

How did CC[C@H]1CN(C(=O)Nc2ccccc2)CC[C@H]1CC(=O)NCc1ccccc1 do in these assays?
Pf Dd2 growth: -11%[44.1 µM]

How did COc1ccccc1N1CCN(C(=O)C[C@@H]2O[C@H](CNC(=O)c3ccc(N(C)C)cc3)[C@@H](O)[C@H]2O)CC1 do in these assays?
Pf Dd2 growth: inactive

Results for CC(C)NC(=O)C[C@@H]1C[C@H]2O[C@H](CNC(=O)NC3CCC3)[C@@H](O)[C@H]2O1 ?
Pf Dd2 growth: -25%[44.1 µM]

Results for CCOc1cc(=O)n2c(c1C(=O)Nc1cc(Cl)ccc1C)CCCC2 ?
Pf Dd2 growth: 8%

Results for CC(=O)N1CC(CO)C2(CCN(Cc3c[nH]c4ccccc34)CC2)C1 (stereo not given) ?
Pf Dd2 growth: 46%

Results for COc1ccc(NC(=O)c2cc(C3CC3)nc3c2c(C)nn3-c2ccccc2)cc1OC ?
Pf Dd2 growth: 13%

Results for COc1ccccc1OCC(=O)c1ccc2c(c1)N(CCCC(=O)N1CCOCC1)C(=O)CO2 ?
Pf Dd2 growth: inactive

Results for COCCN1C(=O)c2ccccc2C(C(=O)N2CCSCC2)C12CCCC2 (stereo not given) ?
Pf Dd2 growth: 2%

How did COc1ccccc1-c1nc(C(=O)NC2CC2)n2ccccc12 do in these assays?
Pf Dd2 growth: inactive

What do the screens show for `Cc1ccc(CN2C(=O)c3ccccc3Sc3ccc(C(=O)NCCCN4CCOCC4)cc32)cc1`?
Pf Dd2 growth: inactive

How did O=C(Nc1cccc(-c2nnc3n2CCCC3)c1)Nc1ccccc1F do in these assays?
Pf Dd2 growth: 8%

What do the screens show for `O=C1NC2(CCCN(Cc3cccnc3)C2)Oc2ccccc21` (stereo not given)?
Pf Dd2 growth: -15%[44.1 µM]

Results for OC1(c2csc(CN3CCc4ccccc4C3)n2)CCN(CC2CCCCC2)CC1 ?
Pf Dd2 growth: 3.2µM*

Results for O=C1NCc2ccccc2CC12CCCN(Cc1ccncc1)C2 (stereo not given) ?
Pf Dd2 growth: -21%

How did CC(=O)Nc1cccc(C(=O)NCCn2ccn3nc(-c4ccc(C)cc4C)cc3c2=O)c1 do in these assays?
Pf Dd2 growth: 5.6µM*

Results for O=C(c1ccc(Cl)cc1)N1CCC2(CC1)C(=O)NCN2Cc1ccccc1 ?
Pf Dd2 growth: 4%

What do the screens show for `COc1ccc(-c2ccc(NS(=O)(=O)c3ccccc3)cc2)nn1`?
Pf Dd2 growth: -2%

How did COc1ccc(-c2cc3nc4c(c(=O)n3[nH]2)CN(C(=O)CN(C)S(=O)(=O)c2cnc[nH]2)CC4)cc1 do in these assays?
Pf Dd2 growth: -17%[5.79 µM]

How did Cc1ccc(-c2nc3sc(CCNC(=O)c4ccco4)c(C)n3n2)cc1 do in these assays?
Pf Dd2 growth: inactive

Results for O=C(NC(c1ccccc1)c1ccccc1)c1cnc2c(c1)N([S+](=O)([O-])c1cccnc1)CCC2 ?
Pf Dd2 growth: 36%

Results for O=C(NCCN1CCCCC1)C1CCc2ncc(-c3ccsc3)n2C1 (stereo not given) ?
Pf Dd2 growth: -15%

What do the screens show for `O=C(NCCCN1CCCc2ccccc21)C1CCCCC(=O)N1Cc1ccccc1` (stereo not given)?
Pf Dd2 growth: -24%

Results for Cc1ccc(S(=O)(=O)N2CCC(OC3CCN(Cc4ccccc4)CC3)CC2)cc1C ?
Pf Dd2 growth: 0.89µM*

Results for O=C(NCc1cccnc1)c1nc(-c2ccc(Cl)nc2)c2ccccn12 ?
Pf Dd2 growth: 58%

How did O=C(CN1C(=O)NC2(CCOCC2)C1=O)Nc1ccc(Cl)cc1F do in these assays?
Pf Dd2 growth: 19%

How did Cc1cccc(N2CCN(C(=O)c3ccc4c(c3)c(C)c(C)n4C)CC2C)c1 (stereo not given) do in these assays?
Pf Dd2 growth: inactive

Results for COc1ccccc1CNS(=O)(=O)c1cc(Br)cc2c1N(C(=O)C1CC1)CC2 ?
Pf Dd2 growth: 1%

What do the screens show for `C=CCC1(CO)CCCN(C(=O)CCCOc2ccccc2)C1` (stereo not given)?
Pf Dd2 growth: -27%

Results for Cc1ccccc1CN1C(=O)c2ccccc2S(=O)c2ccc(C(=O)N3CCOCC3)cc21 (stereo not given) ?
Pf Dd2 growth: inactive
